Assay results as given in PubChem BioAssay.
Active and inactive are the calls of the source. Cut-off read from the data, not from the text of the source, unless noted: active = inhibition above about 33%; inactive = the rest.

What was measured:
[1] = StAR promoter reporter inhibitors, counter-screen for LRH-1 inverse agonist project, cell-based, luminescence, high throughput (AID 651611; in the data active = inhibition above about 28%); details: StAR promoter luciferase reporter counterscreen, at 3.6 µM, hits give high values
[2] = target: Nuclear receptor subfamily 5 group A member 2 (Homo sapiens) (UniProt O00482); experiment: NR5A2 activity suppression in reporter cells – cell-based, luminescence, confirmation (AID 651613; in the data active = inhibition above about 42%;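 note: HEK293T cells co-transfected with LRH-1 and StAR promoter luciferase reporter; 0% = vehicle wells and 100% = parental cells lacking receptor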); details: cell-based LRH-1 luciferase reporter, inverse agonism; at 3.6 µM; hits give high values
[3] = target: Steroidogenic factor 1 (Homo sapiens) (UniProt Q13285); experiment: inverse agonism at SF1 nuclear receptor – cell-based, luminescence, high throughput, counter-screen for LRH-1 inverse agonist project (AID 651614; in the data active = inhibition above about 44%;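 note: cells cotransfected with StAR promoter reporter and SF1 expression vector; 0% = vehicle on cells with receptor and 100% = vehicle on cells lacking receptor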); details: cell-based SF1 luciferase reporter, at 3.6 µM, hits give high values
[4] = compounds suppressing VP16-driven luciferase signal – cell-based, luminescence, high throughput, counter-screen for LRH-1 inverse agonist project (AID 651615); details: Gal4-VP16 luciferase reporter cells, at 3.6 µM, hits give high values
[5] = system: transactivating tegument protein VP16 (Human herpesvirus 1); experiment: compounds suppressing VP16-driven luciferase signal – cell-based, luminescence, single concentration, counter-screen for SRC2 inhibitor project (AID 652007; in the data active = inhibition above about 36%); details: cell-based VP16 transactivation luciferase reporter, at 8.9 µM, hits give high values
[6] = target: Nuclear receptor coactivator 2 (Homo sapiens) (UniProt Q15596); experiment: inhibition of GAL4-SRC2 driven luciferase expression – cell-based, luminescence, HEK293, triplicate, confirmation (AID 652008;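 active = mean inhibition above 46.5%, the solvent-only control mean plus 3 SD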;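 note: 0% = DMSO-treated cells and 100% = Gossypol at 36 µM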); details: HEK293 GAL4-SRC2 luciferase reporter, at 8.9 µM, hits give high values
Nuclear receptor coactivator 2 (Homo sapiens), sequence (Q15596 whole entry, looked up, the tested form may be a part): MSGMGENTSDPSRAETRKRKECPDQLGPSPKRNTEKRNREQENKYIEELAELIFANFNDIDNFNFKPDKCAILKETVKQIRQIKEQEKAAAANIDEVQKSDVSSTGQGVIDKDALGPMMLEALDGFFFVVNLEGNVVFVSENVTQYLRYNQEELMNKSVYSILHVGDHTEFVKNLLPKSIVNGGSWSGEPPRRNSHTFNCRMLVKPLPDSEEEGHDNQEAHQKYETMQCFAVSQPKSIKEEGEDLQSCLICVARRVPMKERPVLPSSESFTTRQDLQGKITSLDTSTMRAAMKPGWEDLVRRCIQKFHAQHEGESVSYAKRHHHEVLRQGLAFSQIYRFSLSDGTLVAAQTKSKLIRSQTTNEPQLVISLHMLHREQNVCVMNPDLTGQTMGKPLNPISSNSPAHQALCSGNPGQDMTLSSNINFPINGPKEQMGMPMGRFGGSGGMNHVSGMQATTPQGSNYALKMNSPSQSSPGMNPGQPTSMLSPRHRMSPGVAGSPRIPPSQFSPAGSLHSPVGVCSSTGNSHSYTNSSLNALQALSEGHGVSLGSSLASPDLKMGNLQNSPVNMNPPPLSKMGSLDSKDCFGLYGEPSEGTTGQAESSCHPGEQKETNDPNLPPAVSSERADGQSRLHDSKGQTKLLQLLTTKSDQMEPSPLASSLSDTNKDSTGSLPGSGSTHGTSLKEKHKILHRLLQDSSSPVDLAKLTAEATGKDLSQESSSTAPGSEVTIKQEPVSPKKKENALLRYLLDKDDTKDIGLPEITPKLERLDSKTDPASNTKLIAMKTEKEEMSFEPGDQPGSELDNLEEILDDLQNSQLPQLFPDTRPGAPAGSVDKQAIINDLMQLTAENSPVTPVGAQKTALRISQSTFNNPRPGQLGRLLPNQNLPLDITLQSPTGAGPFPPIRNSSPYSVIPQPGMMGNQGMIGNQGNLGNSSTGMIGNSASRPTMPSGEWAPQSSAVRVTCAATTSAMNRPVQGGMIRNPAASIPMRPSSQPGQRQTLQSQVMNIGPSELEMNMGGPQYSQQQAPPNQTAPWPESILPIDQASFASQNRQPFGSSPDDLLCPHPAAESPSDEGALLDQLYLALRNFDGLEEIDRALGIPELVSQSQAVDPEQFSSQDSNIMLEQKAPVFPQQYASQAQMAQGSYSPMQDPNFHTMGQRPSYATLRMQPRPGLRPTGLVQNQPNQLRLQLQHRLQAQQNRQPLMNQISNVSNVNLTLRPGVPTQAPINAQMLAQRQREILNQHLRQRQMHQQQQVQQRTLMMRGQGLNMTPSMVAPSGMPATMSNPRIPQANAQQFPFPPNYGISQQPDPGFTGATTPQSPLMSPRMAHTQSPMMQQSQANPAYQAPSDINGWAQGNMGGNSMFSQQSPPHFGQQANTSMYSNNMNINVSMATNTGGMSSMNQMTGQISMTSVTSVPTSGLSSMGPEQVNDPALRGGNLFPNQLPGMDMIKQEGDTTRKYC

Nuclear receptor subfamily 5 group A member 2 (Homo sapiens), sequence (O00482 whole entry, looked up): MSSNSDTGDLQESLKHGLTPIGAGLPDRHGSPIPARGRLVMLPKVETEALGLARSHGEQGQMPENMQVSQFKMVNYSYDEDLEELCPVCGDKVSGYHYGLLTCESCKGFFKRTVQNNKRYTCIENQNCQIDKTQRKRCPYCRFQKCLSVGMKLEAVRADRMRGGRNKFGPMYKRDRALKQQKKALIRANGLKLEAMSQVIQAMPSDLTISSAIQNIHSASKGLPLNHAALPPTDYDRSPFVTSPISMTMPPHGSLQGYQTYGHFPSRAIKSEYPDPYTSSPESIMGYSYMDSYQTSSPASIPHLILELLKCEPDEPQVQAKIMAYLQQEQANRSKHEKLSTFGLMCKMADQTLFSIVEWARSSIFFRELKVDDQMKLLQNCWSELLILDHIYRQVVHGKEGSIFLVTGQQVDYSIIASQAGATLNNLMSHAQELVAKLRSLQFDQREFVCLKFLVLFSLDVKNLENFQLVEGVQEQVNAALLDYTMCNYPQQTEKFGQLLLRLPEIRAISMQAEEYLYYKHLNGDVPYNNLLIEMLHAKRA
Steroidogenic factor 1 (Homo sapiens), sequence (Q13285 whole entry, looked up, the tested form may be a part): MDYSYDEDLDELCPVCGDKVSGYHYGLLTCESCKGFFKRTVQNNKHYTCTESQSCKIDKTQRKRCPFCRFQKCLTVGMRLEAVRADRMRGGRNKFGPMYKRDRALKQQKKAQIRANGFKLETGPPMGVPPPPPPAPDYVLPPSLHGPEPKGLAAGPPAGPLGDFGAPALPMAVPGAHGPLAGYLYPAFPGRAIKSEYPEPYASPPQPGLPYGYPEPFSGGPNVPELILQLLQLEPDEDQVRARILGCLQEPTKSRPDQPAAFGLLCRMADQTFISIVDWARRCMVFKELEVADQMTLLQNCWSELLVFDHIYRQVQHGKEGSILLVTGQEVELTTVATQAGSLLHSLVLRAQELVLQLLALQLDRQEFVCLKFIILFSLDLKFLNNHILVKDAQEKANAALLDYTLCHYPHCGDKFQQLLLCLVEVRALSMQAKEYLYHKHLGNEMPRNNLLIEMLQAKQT

SMILES | inhibition [1] | inhibition [2] | inhibition [3] | inhibition [4] | inhibition [5] | inhibition [6]
Cc1cc(C(=O)CSc2nnnn2C)c(C)n1CCc1ccc(F)cc1 | 5.26% (inactive) | 49.4% (active) | 48% (active) | -3.7% (inactive) |  | 
Cc1ccc(N2CC(C(=O)Nc3nc4ccc(S(C)(=O)=O)cc4s3)CC2=O)cc1 (stereo not drawn) | 12.4% (inactive) | 52.6% (active) | 48.4% (active) | -0.21% (inactive) |  | 
CC(C)(C)C(=O)Nc1cc2nn(-c3ccccc3)nc2cc1Cl | 48.3% (active) | 19.3% (inactive) | 43.6% (active) | 50.1% (active) | 88.2% (active) | 90.3% (active)
O=C1C=CC2(C=C1)O[C@H](Cc1ccccc1)[C@@H](Cc1ccccc1)O2 | 37% (active) | 83.4% (active) | 73.2% (active) | 72.5% (active) | 94.4% (active) | 63.8% (active)
Cc1ccc(NC(=O)C2=C(c3ccccc3)S(=O)(=O)CCS2(=O)=O)cc1 | 11% (inactive) | -4.23% (inactive) | 30.3% (inactive) | 48.5% (active) | 92.8% (active) | 96.9% (active)
CC1C/C(=C/c2ccncc2)C(=O)/C(=C/c2ccncc2)C1 (stereo not drawn) | 17.3% (inactive) | 73.6% (active) | 84.2% (active) | 72.9% (active) | 93.7% (active) | 90.8% (active)
N#CC(=C1C=CC(=NO)C(Cl)=C1)c1ccccc1 | 26% (inactive) | 41.8% (active) | 61.3% (active) | 22.2% (inactive) | -5.64% (inactive) | 20.3% (inactive)
CCOc1ccc(-c2cc(CCCC(=O)Nc3cccc(OC)c3)no2)cc1 | 40.6% (active) | 40.9% (inactive) | 48.5% (active) | 6.33% (inactive) | 36.8% (active) | 58.9% (active)
Cc1ccnc2c1ccc1cccnc12 | 82.7% (active) | 108% (active) | 67.4% (active) | 65.5% (active) | -9.35% (inactive) | 29% (inactive)
COc1ccc(C)cc1NS(=O)(=O)c1ccc(-c2cnc(C3CC3)o2)cc1 | 41.5% (active) | 41.9% (active) | 58% (active) | 54.5% (active) | 6.98% (inactive) | 34.7% (inactive)
C=CC(=O)N1C/C(=C/c2ccccc2)C(=O)/C(=C\c2ccccc2)C1 | -2.93% (inactive) | 71.8% (active) | 77.5% (active) | 62.2% (active) | 88.6% (active) | 65.3% (active)
O=C1/C(=C\c2ccccc2)CN(C(=O)CCN2CCCCC2)C/C1=C/c1ccccc1 | 56.7% (active) | 84.7% (active) | 84.8% (active) | 73.7% (active) | 85.7% (active) | -4.61% (inactive)
Cc1scc(C(=O)N/N=C/c2ccc([N+](=O)[O-])o2)c1C | 42.8% (active) | 76.3% (active) | 73.5% (active) | 25.1% (inactive) | 62.4% (active) | 68% (active)
COc1ccc(-c2cc(-c3nc4ccccn4c3NCc3ccccc3)ccc2OC)cc1 | 95.2% (active) | 109% (active) | 97.3% (active) | 98.7% (active) | 96.8% (active) | 98.3% (active)
O=C(Nc1ccc(Cl)cc1)/C(=C/c1cccc(O)c1)c1nc2ccccc2s1 | 52% (active) | 78.1% (active) | 78.1% (active) | 71.2% (active) | 48.6% (active) | 80.7% (active)
Cc1cc(C)c(C#N)c(Sc2nc(C)c([N+](=O)[O-])c(C)c2C#N)n1 | 3.51% (inactive) | 10.9% (inactive) | 9.59% (inactive) | 20.6% (inactive) | 12.9% (inactive) | 25.4% (inactive)
Cc1cccc(/C=C(\c2nc3ccccc3[nH]2)S(=O)(=O)c2ccccc2)c1 | 43.2% (active) | 35.1% (inactive) | 48.8% (active) | 54.1% (active) | 10.3% (inactive) | 50.5% (active)
Cc1cc(C)n2c(Nc3ccc4c(c3)OCCO4)c(-c3cc4ccccc4o3)nc2n1 | -27.7% (inactive) | -26.8% (inactive) | -6.96% (inactive) | 0.38% (inactive) | -60.9% (inactive) | -12.5% (inactive)
COc1ccc(OC)c(N(CCN2C(=O)c3ccccc3C2=O)C(=O)CCl)c1 | 10.9% (inactive) | 30.5% (inactive) | 54% (active) | 16.1% (inactive) | 30.9% (inactive) | 57.6% (active)
CCCCCCCCCC[n+]1cccc2c3ccccc3ccc21 | 83.3% (active) | 110% (active) | 96.1% (active) | 95.9% (active) | 48.9% (active) | 58.6% (active)
Brc1ccc2ncnc(NCc3ccccc3)c2c1 | 30.5% (active) | 72.4% (active) | 59.9% (active) | 80.8% (active) | 21.7% (inactive) | 54.5% (active)

SMILES | inhibition [1] | inhibition [2] | inhibition [3] | inhibition [4] | inhibition [5] | inhibition [6]
O=C(CCl)N(c1ccccc1)c1c[nH]c2ccccc12 | 62.4% (active) | 55.8% (active) | 38.5% (inactive) | 18.8% (inactive) | 21.6% (inactive) | 17.9% (inactive)
COc1ccc(/C=C/c2nc3ccccc3c(=O)o2)cc1 | 38.6% (active) | -49.3% (inactive) | 37.2% (inactive) | -63% (inactive) | 38.4% (active) | 84.3% (active)
COc1ccc(-c2noc(CCCC(=O)NC3CCCC3)n2)cc1 | 15.1% (inactive) | 59.7% (active) | 60.5% (active) | 34.5% (active) | 48.8% (active) | 53.7% (active)
COc1ccc(CCNc2ncnc3sc(C)cc23)cc1OC | 35.5% (active) | 90.1% (active) | 57.7% (active) | 57.9% (active) | 16.6% (inactive) | 25.8% (inactive)
O=C(NCCc1c[nH]c2ccccc12)c1ccc([N+](=O)[O-])o1 | 15.7% (inactive) | 62.6% (active) | 59.7% (active) | 21.7% (inactive) | 2.92% (inactive) | 15.3% (inactive)
Cc1ccc(-c2nc(NC(=O)c3nn(C)cc3[N+](=O)[O-])sc2C)cc1 | 18.9% (inactive) | 21.2% (inactive) | 32.2% (inactive) | -0.37% (inactive) | 35.3% (inactive) | 50.5% (active)
CC(=O)NC(c1cccc([N+](=O)[O-])c1)c1ccc2cccnc2c1O (stereo not drawn) | 85.6% (active) | 100% (active) | 91.2% (active) | 83.9% (active) | 0.91% (inactive) | 31.1% (inactive)
CC(=O)c1c(C)[nH]c(C(=O)COc2cc(C)ccc2C(C)C)c1C | 21.1% (inactive) | 53.5% (active) | 71% (active) | 50.3% (active) | 17.3% (inactive) | 43% (inactive)
CC(C)(C)c1ccc(Oc2ccc(NC(=O)C3CC=CCC3C(=O)O)cc2)cc1 (stereo not drawn) | 1.67% (inactive) | 6.39% (inactive) | 0.96% (inactive) | 5.54% (inactive) | 8.31% (inactive) | 19.9% (inactive)
O=C(CCl)Nc1cc2[nH]c(=O)[nH]c2cc1Br | 71.3% (active) | 78.6% (active) | 79.1% (active) | 2.89% (inactive) | 76.5% (active) | 74.7% (active)
CCC(C(=O)NCc1ccccc1)n1c(CSCCOc2ccccc2)nc2ccccc21 (stereo not drawn) | 21.1% (inactive) | 21.6% (inactive) | 25.1% (inactive) | 29% (inactive) | 19.5% (inactive) | 78.3% (active)
CC1CCC/C=C/C(=O)c2c(O)cc(O)cc2CC(=O)O1 (stereo not drawn) | 8.63% (inactive) | 35.8% (inactive) | 12.9% (inactive) | 29.1% (inactive) | 19.4% (inactive) | 33.2% (inactive)
C#CCN(C[C@@H]1[C@@H](OC(=O)Nc2cccs2)[C@@H](OC(=O)Nc2cccs2)Cn2c(=O)ccc(=O)n21)S(=O)(=O)c1ccc(C)cc1 | 32% (active) | 54.4% (active) | 54.8% (active) | 36.8% (active) | 26.4% (inactive) | 88.2% (active)
O=C(CCCc1ccccc1)c1ccc2c(c1)OCCO2 | 62.5% (active) | 7.99% (inactive) | 55.9% (active) | 26.2% (inactive) | 54.7% (active) | 73.9% (active)
CCN(CC)CCC(=O)N1C/C(=C/c2ccccc2)C(=O)/C(=C\c2ccccc2)C1 | 57.8% (active) | 84.4% (active) | 86.8% (active) | 76.2% (active) | 84.8% (active) | 23.6% (inactive)
COc1cccc(C2=CC(=O)CC(C)(C)C2)n1 | 9.54% (inactive) | 61.3% (active) | 58.1% (active) | 45.9% (active) | -6.05% (inactive) | 32.9% (inactive)
O=C(NCCOc1cccnc1)c1ccc(OC2CCN(Cc3ccccn3)CC2)cc1 | 90.8% (active) | 105% (active) | 97.6% (active) | 87.7% (active) | 15.9% (inactive) | 56.5% (active)
CN(C)CCC(=O)N1C/C(=C/c2ccccc2)C(=O)/C(=C\c2ccccc2)C1 | 61.4% (active) | 84% (active) | 86.6% (active) | 77.2% (active) | 86.8% (active) | 55.3% (active)
O=C(CSc1ncccc1C(=O)O)Nc1ccc2c(c1)OCCO2 | 4.26% (inactive) | 11.1% (inactive) | 16.6% (inactive) | 0.17% (inactive) | -2.25% (inactive) | -11.1% (inactive)
Cn1cnc([N+](=O)[O-])c1Oc1ccc2ccccc2c1 | 38.9% (active) | 55.3% (active) | 54.8% (active) | 10.8% (inactive) | 11.9% (inactive) | 19.6% (inactive)
CC1=C(CO)C(=O)OC([C@@H](C)C2CC[C@H]3C4C[C@H]5O[C@]56[C@@H](O)C=CC(=O)[C@]6(C)C4CC[C@]23C)C1 (stereo partly drawn) | 67.7% (active) | 66.2% (active) | 79.8% (active) | 79.6% (active) | 53.8% (active) | 41.6% (inactive)
